Potency data for 16 compounds are collected here from PubChem BioAssay (NCATS).

What all share (experiment): qHTS profiling for inhibitors of Plasmodium falciparum proliferation (AID 504749); note: nearly all actives have a fitted effect of over 60% in size
Conditions in all cases: P. falciparum in erythrocytes, SYBR Green DNA, 72 h; series mostly up to 28.7 µM

For one assay, the system named is CP297. In a few lines: (§1)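 Each compound contacts P. falciparum-infected red blood cells for 72 h at 37 C; lysis buffer (Tris, EDTA, saponin, Triton X, SYBR Green I) is added and fluorescence measured next morning; values normalized to controls.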
Another assay has as its system DIV14. Summed up:
as §1

The test system of a further assay is DIV30. In a few lines:
as §1

The next assay deals with Dd2. In a few lines:
as §1

The next assay relates to FAB9. In a few lines: as §1
A further assay has as its system CP266. In a few lines:
as §1

The test system of a further assay is CP269. In a few lines: as §1
In a further assay the test system is CP286. In a few lines:
as §1

A further assay deals with CP335. In a few lines:
as §1

For the next assay, the system named is DIV17. Summed up:
as §1

In the next assay the test system is GB4. Summed up:
as §1

Another assay deals with CP315. In a few lines: as §1
Another assay deals with ECU. In a few lines: as §1
For another assay, the system named is CP265. Summed up:
as §1

The test system of a further assay is CP329. Summed up: as §1
The next assay relates to DFO2036. In a few lines:
as §1

The next assay deals with CP291. Summed up:
as §1

The subject of a further assay is CP305. In a few lines:
as §1

The next assay has as its system CP325. Summed up:
as §1

The test system of the next assay is CP268. In a few lines:
as §1

Structures are written as SMILES. Records with an inconclusive call do not appear. Calls of active or inactive are those of the source. Calls come from the whole dose curve; as a rule, active = well fitted inhibition curve with a large enough effect; inconclusive = small, poorly fitted or top-dose-only effect; inactive = flat fitted curve, though single readings scatter.
Potency is the fitted concentration of half-maximal effect.

As for `COC(=O)C(c1ccccc1Cl)N1CCc2sccc2C1` (centres undefined), the Potency result with CP297, in the assay with DIV14, in the assay with DIV30, in the assay with Dd2 and in the assay with FAB9 was “inactive” throughout.

Consider `CN1CCc2cccc3c2[C@H]1Cc1ccc(O)c(O)c1-3`, for which the Potency with CP266 was 8.49 µM (active); in the assay on CP269, 16.9 µM (active); in the assay with CP286, 6.31 µM (active); in the assay on CP335, 3.79 µM (active); in the assay on DIV14, 7.57 µM (active); in the assay with DIV17 it was 7.57 µM (active). In addition, in the assay with GB4, the Potency was 7.57 µM (active). The Potency entry in the assay on Dd2 is “inactive”.

For `CCN(CC)CCOc1ccc2c(c1)C(=O)c1cc(OCCN(CC)CC)ccc1-2`, the Potency in the assay with CP286 was 10 µM (active); in the assay with DIV14, 13.5 µM (active); with DIV17, 9.53 µM (active); with Dd2 it was 12.6 µM (active); with ECU it was 8.91 µM (active); in the assay with GB4, 12 µM (active). Further, the Potency result in the assay with CP315 is “inactive”.

On to `O=S(c1cc(Cl)cc(Cl)c1O)c1cc(Cl)cc(Cl)c1O`, for which the Potency result with CP286 was “inactive”. Also, in the assay with FAB9, the Potency is 0.0224 µM (active).

With `CN(C)CCOC(c1ccc(Cl)cc1)c1ccccn1` (centres undefined), the Potency in the assay on CP265 is 7.08 µM (active); in the assay with Dd2 it was 4.47 µM (active). The Potency entry in the assay with CP315, in the assay with CP329, in the assay with DFO2036, in the assay with ECU and in the assay with FAB9 was “inactive” in each case.

As for `Oc1c(Cl)cc(Cl)c(Cl)c1Cc1c(O)c(Cl)cc(Cl)c1Cl`, the Potency in the assay on CP315 was 6.75 µM (active); in the assay on CP329, 13.5 µM (active); in the assay with DIV14, 10.7 µM (active); in the assay on DIV17, 12 µM (active); in the assay on DIV30, 13.5 µM (active); in the assay on Dd2 it was 12.6 µM (active). The figures for the Potency with ECU and with GB4 were 12.6 µM (active) and 15.1 µM (active), respectively. In addition, the Potency entry in the assay on FAB9 was “inactive”.

As to `Cc1ccc(-c2ncc(Cl)cc2-c2ccc(S(C)(=O)=O)cc2)cn1`, the Potency result with CP266, in the assay with CP286, in the assay on CP291, in the assay on CP297, with CP305 and in the assay with CP315 was “inactive” in each case. Moreover, the Potency result in the assay on CP325, in the assay on CP329 and in the assay with FAB9 was “inactive” each time. Besides, the Potency in the assay on DIV17 is 15.1 µM (active).

With `Oc1ccc(Cl)cc1Cc1cc(Cl)ccc1O`, the Potency result in the assay on CP266, in the assay with CP268, with CP269, in the assay with CP286, in the assay with CP297 and with CP305 was “inactive” throughout. Moreover, the Potency result in the assay with CP315, in the assay on CP329, in the assay on CP335, with DFO2036, in the assay on Dd2 and in the assay on FAB9 was “inactive” throughout.

Turning to `CCCCCCCCCCCCOCCOCCOCCOCCOCCOCCOCCOCCOCCO`, the Potency entry with CP266, in the assay with CP268, in the assay with CP269, in the assay on CP286, with CP291 and with CP297 was “inactive” in each case. In addition, the Potency entry with CP305, with CP315, in the assay on CP325, with CP329, with DFO2036 and with DIV30 was “inactive” throughout. In addition, the Potency entry in the assay with FAB9 is “inactive”. Further, the Potency in the assay with Dd2 was 12.6 µM (active).

As to `NC(=O)C1(N2CCCCC2)CCN(CCCC(=O)c2ccc(F)cc2)CC1`, the Potency entry in the assay on CP266, in the assay with CP268, in the assay on CP269, in the assay with CP286, in the assay with CP315 and with CP325 was “inactive” throughout. For the same compound, the Potency result in the assay on CP329, in the assay with DFO2036, in the assay with DIV30, in the assay with ECU and in the assay on FAB9 was “inactive” throughout.

Take `CNCCCCOc1ccccc1Cc1ccccc1`: the Potency with CP265 is 8.91 µM (active); in the assay with DIV14, 3.79 µM (active); with DIV17, 1.9 µM (active); in the assay with Dd2, 2.51 µM (active); in the assay with GB4 it was 1.69 µM (active). Besides, the Potency entry in the assay on FAB9 was “inactive”.

As to `CCOC(=O)c1c(N)sc2c1CCN(Cc1ccccc1)C2`, the Potency with CP266 is 12 µM (active); in the assay with CP268 it was 7.57 µM (active); in the assay with CP269, 6.01 µM (active); in the assay on CP286, 5.62 µM (active); with CP291, 8.49 µM (active); in the assay on CP297 it was 7.57 µM (active). In addition, the Potency with CP305 is 6.01 µM (active); in the assay on CP315, 6.75 µM (active); in the assay on CP325, 4.78 µM (active); with CP329, 4.78 µM (active); in the assay with CP335, 4.26 µM (active); in the assay with DFO2036, 7.08 µM (active). Further, the Potency is 2.69 µM (active) with DIV14; 7.57 µM (active) in the assay on DIV17; 13.5 µM (active) with DIV30; 7.94 µM (active) in the assay on Dd2; 7.08 µM (active) in the assay with ECU; 4.47 µM (active) in the assay on FAB9. In addition, in the assay on GB4, the Potency is 4.26 µM (active).

Regarding `CN1CCC[C@@H]1CCO[C@](C)(c1ccccc1)c1ccc(Cl)cc1`, the Potency result with CP265, in the assay with CP315, in the assay with CP325, in the assay on DFO2036, in the assay with DIV30 and in the assay on ECU was “inactive” each time. The Potency entry in the assay with FAB9 was “inactive”. Besides, the Potency with DIV17 is 6.75 µM (active).

Regarding `CC(=O)O[C@]1(C(C)=O)CC[C@H]2[C@@H]3C=C(Cl)C4=CC(=O)CC[C@]4(C)[C@H]3CC[C@@]21C`, the Potency is 10.7 µM (active) in the assay with CP266; 16.9 µM (active) with CP268; 10 µM (active) in the assay on CP286; 15.1 µM (active) in the assay on CP291; 9.53 µM (active) with CP297; 13.5 µM (active) with CP305. In the assay on CP325, the Potency is 15.1 µM (active). Besides, in the assay with FAB9, the Potency result is “inactive”.

In the case of `O=C(O)CCc1nc2ccccc2[nH]1`, in the assay with CP265, the Potency entry is “inactive”. Besides, the Potency with Dd2 was 0.0007 µM (active).

As to `Clc1cccc(C(c2ccc3nc[nH]c3c2)n2ccnc2)c1` (centres undefined), the Potency in the assay with DFO2036 is 10 µM (active); in the assay with DIV14, 15.1 µM (active); with DIV17, 13.5 µM (active); in the assay on DIV30, 12 µM (active); in the assay on ECU, 3.16 µM (active); in the assay with GB4 it was 12 µM (active).
